# Test results from PubChem BioAssay AID624141 (Broad Institute, 2012).
# Among all 17,000 compounds or so, about 260 (1.5%) were called active.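 Rule for the calls: active = spot fluorescence over background with P-value below 7% in all four replicate spots, showing protein binding; inactive = the rest.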 Only a selection was taken, and actives are over-represented in it overall.
# Target: Myc proto-oncogene protein (Homo sapiens) (UniProt P01106)
# Assay: binders of human c-Myc, primary screen, biochemical, small molecule microarray, anti-His fluorescence (AID 624141)
# Conditions: His-c-Myc binding
# Chain of Myc proto-oncogene protein (Homo sapiens) (P01106 whole entry, looked up): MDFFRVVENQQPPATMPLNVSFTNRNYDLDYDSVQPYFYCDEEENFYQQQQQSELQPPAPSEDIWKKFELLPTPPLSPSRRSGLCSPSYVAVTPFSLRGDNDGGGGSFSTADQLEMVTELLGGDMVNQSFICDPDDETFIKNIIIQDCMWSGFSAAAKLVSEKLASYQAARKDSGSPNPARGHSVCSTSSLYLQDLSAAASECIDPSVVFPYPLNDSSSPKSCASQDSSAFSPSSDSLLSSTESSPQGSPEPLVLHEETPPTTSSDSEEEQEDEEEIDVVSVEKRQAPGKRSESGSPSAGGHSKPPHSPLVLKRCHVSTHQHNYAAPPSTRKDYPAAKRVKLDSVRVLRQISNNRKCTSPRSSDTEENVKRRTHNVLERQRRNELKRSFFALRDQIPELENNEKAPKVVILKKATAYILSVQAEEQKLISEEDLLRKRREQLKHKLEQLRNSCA
row,Structure (SMILES),outcome
1,CCc1ccc2c(c1)c1nc3ccccc3nc1n2CC(=O)OC,active
2,O=C1C(=O)N(CCn2c3ccccc3c3nc4ccccc4nc32)c2ccccc21,inactive
3,Cn1c(SCc2nc3ccccc3c(=O)[nH]2)nnc1-c1cc2ccccc2o1,inactive
4,C[C@@H]1CN([C@H](C)CO)C(=O)c2cccc(NS(C)(=O)=O)c2O[C@@H]1CN(C)C(=O)Nc1cccc2ccccc12,inactive
5,COc1ccc(C#Cc2ccc3c(c2)[C@]2(C(=O)N3)[C@H](c3ccccc3OCCO)N3[C@H](c4ccccc4)[C@H](c4ccccc4)OC(=O)[C@H]3[C@@H]2C(=O)N2CCCCCCC2)cc1,active
6,C[C@@H]1CCCCO[C@@H](CN(C)Cc2ccc(C(=O)O)cc2)[C@H](C)CN([C@@H](C)CO)C(=O)c2cc(NC(=O)C3CCCCC3)ccc2O1,inactive
7,C[C@@H]1CCCCO[C@H](CN(C)Cc2ccncc2)[C@@H](C)CN([C@H](C)CO)C(=O)c2cc(NS(C)(=O)=O)ccc2O1,inactive
8,C=CCOC(=O)[C@H]1[C@@H]2C(=O)O[C@@H](c3ccccc3)[C@@H](c3ccccc3)N2[C@@H](c2ccc(OCCOC(=O)[C@H]3C[C@H]4C(=O)NCC(=O)N4[C@H]3c3ccc(O)cc3)cc2)[C@]12C(=O)Nc1ccccc12,inactive
9,O=C(O)CCC(=O)Nc1ccc(-c2nc3ccccc3o2)cc1,inactive
10,C[C@@H]1CN([C@@H](C)CO)C(=O)c2cccc(NC(=O)c3ccc(-c4nccs4)cc3)c2O[C@H]1CN(C)C(=O)Nc1ccccc1,inactive
11,C[C@H]1CN([C@@H](C)CO)C(=O)c2cc(NS(=O)(=O)c3ccccc3)ccc2O[C@@H]1CN(C)C(=O)NC1CCCCC1,inactive
12,CC(C)NC(=O)Nc1ccc2c(c1)C(=O)N([C@H](C)CO)C[C@@H](C)[C@@H](CN(C)C(=O)c1ccncc1)OCCCC[C@H](C)O2,inactive
13,O=C1NC(Cc2c[nH]c3ccccc23)C(=O)N2CCCC12 (stereo unspecified),inactive
14,C[C@@H]1CCCCO[C@H](CN(C)Cc2ccccc2)[C@H](C)CN([C@@H](C)CO)C(=O)c2cc(NS(=O)(=O)c3ccccc3)ccc2O1,inactive
15,Cc1noc(C)c1S(=O)(=O)Nc1ccc2c(c1)C(=O)N([C@H](C)CO)C[C@@H](C)[C@H](CN(C)C(=O)NC(C)C)OCCCC[C@@H](C)O2,inactive
16,Cc1nc(SCC(N)=O)c(C(N)=O)c(C)c1C,inactive
17,COc1ccc(S(=O)(=O)N(C)C[C@@H]2Oc3ncc(C#Cc4ccc(F)cc4)cc3C(=O)N([C@H](C)CO)C[C@@H]2C)cc1,inactive
18,C[C@H](CO)N1C[C@H](C)[C@H](CN(C)Cc2ccc(C(F)(F)F)cc2)Oc2c(NC(=O)C3CCOCC3)cccc2C1=O,inactive

row,Structure (SMILES),outcome
1,C[C@@H]1CN([C@H](C)CO)C(=O)c2cc(NS(=O)(=O)c3ccccc3)ccc2O[C@@H](C)CCCCO[C@@H]1CN(C)C(=O)CCC(F)(F)F,inactive
2,O=C(Nc1cccc(CCc2ccccn2)c1)c1ccc(Cl)cc1,inactive
3,C/C=C(\C)C(=O)OC(/C=C/C(O)C(C)O)C1C=CC(=O)O1 (stereo unspecified),inactive
4,CCn1c2ccccc2c2nnc(SCC(=O)O)nc21,inactive
5,O=C(C1=C[C@H](c2csc3ccccc23)C[C@H](OCc2ccc(CO)cc2)O1)N1CCCCC1,active
6,CN(C)c1nc(N)nc(CSc2ccccn2)n1,inactive
7,CN(C)c1ccc(NC(=O)CSc2nc3c(c(C(F)(F)F)c2C#N)CCCCCC3)cc1,inactive
8,O=[N+]([O-])c1ccc(NCCNS(=O)(=O)c2ccc(Br)cc2)c(C(F)(F)F)c1,inactive
9,C[C@@H]1CN([C@H](C)CO)C(=O)c2cccc(NC(=O)Nc3ccccc3)c2O[C@@H]1CN(C)C(=O)NC1CCCCC1,inactive
10,CN(C)CC/C=C1\c2ccccc2CSc2ccccc21,inactive
11,C[C@H](CO)N1C[C@H](C)[C@H](CN(C)Cc2ccc(C(=O)O)cc2)Oc2ccc(NC(=O)NC3CCCCC3)cc2C1=O,inactive
12,C[C@@H]1CN([C@H](C)CO)C(=O)c2cc(NC(=O)Nc3ccc4c(c3)OCO4)ccc2O[C@@H]1CN(C)Cc1ccc(C(F)(F)F)cc1,inactive
13,C/C(=C\CC[C@H](CO)[C@@H]1CC[C@]2(C)C3=C(CC[C@@]12C)[C@@]1(C)CCC(=O)C(C)(C)C1CC3)C(=O)O (stereo partly specified),inactive
14,C[C@H](CO)N1C[C@H](C)[C@@H](CN(C)C(=O)Nc2ccccc2)Oc2ccc(NC(=O)C3CC3)cc2CC1=O,inactive
15,CS(=O)(=O)N(CC(=O)Nc1ccc(C(N)=O)cc1)c1cccc(C(F)(F)F)c1,inactive
16,CC(C)NC(=O)N(C)C[C@H]1Oc2ccc(NC(=O)CCC(F)(F)F)cc2CC(=O)N([C@@H](C)CO)C[C@@H]1C,inactive
17,C[C@@H]1CN([C@@H](C)CO)C(=O)c2cc(NS(C)(=O)=O)ccc2O[C@@H](C)CCCCO[C@@H]1CN(C)C(=O)c1ccccc1,inactive
18,C[C@@H]1CN([C@@H](C)CO)C(=O)Cc2cc(NC(=O)Cc3cn(C)c4ccccc34)ccc2O[C@H]1CN(C)C(=O)NC1CCCCC1,inactive
